Bioassay records: PubChem BioAssay, several laboratories
PAX8 reporter: inhibitors of PAX8 transcriptional activity in RMG-I cells; AID 652154; 360,000 tested, 1.2% active; inhibition, % at 12.6 µM; RMG-I TPO-luciferase reporter, SteadyGlo, 24 h;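 active = mean replicate inhibition at least 60% with every replicate also reaching 60%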;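 also: luciferase light reporting Pax8 driven TPO promoter activity; plate controls were median of neutral control wells for no effect and mitoxantrone controls for full effect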
HIF-2a block: HIF-2a inhibition. 786-0 RCC cells HIF-2a reporter, luciferase luminescence, overnight. inhibition, % at 18.8 µM. 360,000 tested, 0.72% active;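 active = inhibition of the luminescence signal of 40% or more relative to plate controls, in a single-dose primary screen at 18.75 µM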
EBV LMP1 NFkB: reduces LMP1-driven NF-kappaB luciferase signal. inhibition, % at 12.5 µM. 350,000 tested, 0.69% active. LMP1-induced NF-kappaB luciferase reporter cells, luminescence. AID 504558; in the data active = inhibition above about 41%;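 also: 0% = neutral control wells and 100% = reference inhibitor control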
Shn3 inh set2: Schnurri-3 reporter inhibition in Clone20 osteoblasts. Clone20 osteoblast Shn3 3'UTR firefly luciferase, 24 h. inhibition, % at 12.5 µM. 360,000 tested, 0.52% active;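 active = mean inhibition of at least 75% with every replicate also reaching 75%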;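 also: 0% = median of neutral control wells and 100% = pilot-screen positive control compound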
MITF TRPM1 inh: reduces MITF-dependent TRPM1 promoter luciferase signal; SK-MEL-5 TRPM1 promoter luciferase, 24 h; inhibition, % at 12.5 µM; 330,000 tested, 0.83% active; AID 488899;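 active = mean inhibition across replicates of 60% or more, whatever share of single replicates reaches that level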
Peg3 prom inh: reduces Peg3 promoter-driven luciferase expression in HeLa. HeLa PEG-Prom luciferase reporter, luminescence, overnight. inhibition, % at 20 µM. 360,000 tested, 1.7% active. AID 588405;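 active = inhibition of at least 50% at 20 µM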
An asterisk follows results filed as active; x = no result given. Rows were chosen to be rich in hits. Some 2.8% of all compounds tested hit in one or more screens of this group.

SMILES	PAX8 reporter	HIF-2a block	EBV LMP1 NFkB	Shn3 inh set2	MITF TRPM1 inh	Peg3 prom inh
Cc1ccc(/C=C/C(=O)c2ccccc(=O)c2O)c(C)c1	3.2	35.8	14.5	43.1	0.4	-78.2
CCCCCc1cc(=O)oc2c(C(CCN3CCN(c4ccccc4)CC3)c3ccc(N(C)C)cc3)c(OC)cc(OC)c12 (centres undefined)	18.0	7.4	7.8	63.9	3.3	1.6
C[C@H](CO)N1C[C@H](C)[C@@H](CN(C)S(=O)(=O)c2ccccc2)OCCCC[C@H](C)Oc2ccc(NC(=O)Nc3ccc(C(F)(F)F)cc3)cc2C1=O	69.7*	x	x	x	x	x
Cc1ccc(S(=O)(=O)N2CCC(c3nc4c(nnn4Cc4ccccc4)c(=O)[nH]3)CC2)cc1	6.0	37.2	7.9	-17.7	-10.0	24.5
Cc1ccc(S(=O)(=O)Nc2ccc3c(c2)C(=O)N([C@H](C)CO)C[C@@H](C)[C@@H](CN(C)Cc2ccc(C(=O)O)cc2)O3)cc1	-9.8	x	x	x	x	x
CCC(=O)N1[C@@H]2CN(C(=O)Nc3ccccc3Cl)c3ccccc3[C@@H]2[C@@H]1CO	6.2	x	x	x	x	x
O=C(NC1CC1)c1ccc2c(c1)C1C3CCC(C3)C1C(c1ccccc1)N2 (centres undefined)	115.3*	21.3	10.2	23.5	1.9	15.5
Cc1ccc(S(=O)(=O)NCC[C@@H]2CC[C@@H](NS(=O)(=O)c3ccccc3Cl)[C@H](CO)O2)cc1	-1.0	x	x	x	x	x
OC(c1cccc(Cl)c1)c1ncc(-c2ccc(Oc3ccccc3)cc2)[nH]1 (centres undefined)	9.3	-32.6	x	0.2	x	53.9*
Cc1nc2sc(-c3ccccc3)cc2c(=O)n1N	41.1	12.9	62.4*	x	45.1	58.0*
CCN1/C(=C\c2ccc3cc(C)ccc3[n+]2CC)Sc2cc(C)c(C)cc21	91.5*	13.7	28.6	88.9*	72.6*	37.6
O=S(=O)(c1ccc2c(c1)OCCO2)N1CCN(c2ncnc3sccc23)CC1	21.2	28.5	18.7	88.8*	3.0	25.6
OC(COc1ccc(OCC(O)CN2CCCCC2)cc1)CN1CCCCC1 (centres undefined)	-10.7	25.8	-3.1	-12.5	-9.6	-12.3
CCCNC(=O)Nc1ccc2c(c1)OC[C@H](C)N(CCC)C[C@H](C)[C@@H](OC)CN(C)C2=O	-3.7	x	x	x	x	x
Fc1cccc(F)c1/C=N/Nc1ccccn1	-35.2	-196.7	-17.1	-40.0	-19.7	-227.8
NS(=O)(=O)c1cc(C(=O)OCC(=O)Nc2ccccc2[N+](=O)[O-])ccc1Cl	16.1	2.7	4.6	-17.1	-6.1	0.8
CC(=O)N(C)C[C@H]1Oc2ncc(-c3cccc(C#N)c3)cc2C(=O)N([C@@H](C)CO)C[C@@H]1C	-2.1	x	x	x	x	x
O=C(CCN1CCC(c2ccccc2)C1)c1ccccc1 (centres undefined)	x	-8.5	-7.8	0.6	2.9	8.2
Cc1ccc(C)c(N2C(=O)CC(Cc3ccccc3)C2=O)c1 (centres undefined)	-2.1	15.9	74.6*	12.6	0.4	7.3
CCC(=O)N1CCN(c2ccc(Cl)cc2NC(=O)c2ccc([N+](=O)[O-])o2)CC1	27.2	-6.9	-22.8	-30.0	66.8*	18.8
CCN(CC)c1nc(Oc2ccc(C(=O)OC)cc2)nc(N2CCOCC2)n1	-10.7	8.2	52.4*	49.6	9.2	-6.4
C[C@@H]1CN([C@H](C)CO)C(=O)c2cc(NS(=O)(=O)c3ccc(F)cc3)ccc2O[C@@H]1CN(C)Cc1ccc(C(F)(F)F)cc1	115.1*	x	x	x	x	x
CCc1ccc(C2c3[nH]c4ccccc4c3CCN2C(=O)CN2CCN(CC)CC2)cc1 (centres undefined)	16.3	5.8	-15.7	-10.6	42.9	84.1*
CCCCn1c(NC(=O)c2ccccc2Cl)c(C#N)c2nc3ccccc3nc21	30.3	7.1	11.2	-4.0	2.5	52.7*
C[C@@H]1CCCCO[C@H](CN(C)S(=O)(=O)c2cccs2)[C@@H](C)CN([C@@H](C)CO)C(=O)c2cc(NS(=O)(=O)c3ccccc3)ccc2O1	-1.7	x	x	x	x	x
SMILES	PAX8 reporter	HIF-2a block	EBV LMP1 NFkB	Shn3 inh set2	MITF TRPM1 inh	Peg3 prom inh
CSc1ccccc1NC(=O)CN(C1CCCCC1)S(C)(=O)=O	-11.1	13.1	-6.6	12.7	1.5	10.1
COc1ccc2cc(C(=O)NC3CCCCC3)c(=O)oc2c1	x	-11.2	80.8*	-1.0	-66.3	-192.1
Cc1cccc(-c2nc(CN3CCCC(C(=O)NC4CCCC4)C3)c(C)o2)c1 (centres undefined)	29.2	11.3	9.1	18.8	0.5	11.0
O=C(C=Cc1ccccc1)c1c[nH]c2ccccc2c1=O	86.0*	-18.3	-11.6	-23.8	45.6	96.6*
CN(C)c1ccc(/C=C/c2cc[n+](C)cc2)cc1	x	-15.9	9.5	83.0	-10.3	-26.9
CCCCCCOc1ccc(C(=O)NCCCn2ccnc2)cc1	26.3	-29.2	1.6	8.2	12.4	9.2
O=C(c1sc2cc([N+](=O)[O-])ccc2c1Cl)N1CCOCC1	2.8	9.7	60.8*	4.7	1.6	6.6
C[n+]1cc2c3c(ccc2c2ccc4cc5c(cc4c21)OCO5)OCO3	108.5*	x	x	x	x	x
CCCN1C(=O)C2(SC(NC(C)=O)=NN2C(C)=O)c2cc(C)cc(C)c21 (centres undefined)	17.5	7.4	53.9*	x	-1.3	8.1
COc1ccc2c3c([nH]c2c1)[C@@H](CO)N(C(=O)C1CC1)CC31CN(S(C)(=O)=O)C1	-12.1	x	x	x	x	x
CCOCC(=O)Nc1nc2ccc(C)cc2s1	x	-229.4	-1.2	-57.3	-76.3	-282.4
C[C@H]1CN([C@@H](C)CO)C(=O)Cc2cc(N(C)C)ccc2O[C@@H]1CN(C)Cc1ccc(C(=O)Nc2ccccc2N)cc1	64.8*	x	x	x	x	x
NC(=S)N/N=C\c1c2ccccc2cc2ccccc12	9.3	-13.2	-55.3	-15.3	-7.5	7.7
COc1cccc(CN2[C@@H]3CNC[C@H]2C3c2ccc(-c3ccncc3)cc2)c1 (some centres undefined)	0.1	x	x	x	x	x
